This passage reports outcome and AC50 results from PubChem BioAssay (EPA / NIEHS).

The source made the active and inactive calls. How the source made its calls: active means hit-call score of the fitted dose curve at least 0.9, where 1 is the maximum; inactive means score below 0.9.

Cellular tumor antigen p53 (Homo sapiens), sequence (P04637 whole entry, looked up): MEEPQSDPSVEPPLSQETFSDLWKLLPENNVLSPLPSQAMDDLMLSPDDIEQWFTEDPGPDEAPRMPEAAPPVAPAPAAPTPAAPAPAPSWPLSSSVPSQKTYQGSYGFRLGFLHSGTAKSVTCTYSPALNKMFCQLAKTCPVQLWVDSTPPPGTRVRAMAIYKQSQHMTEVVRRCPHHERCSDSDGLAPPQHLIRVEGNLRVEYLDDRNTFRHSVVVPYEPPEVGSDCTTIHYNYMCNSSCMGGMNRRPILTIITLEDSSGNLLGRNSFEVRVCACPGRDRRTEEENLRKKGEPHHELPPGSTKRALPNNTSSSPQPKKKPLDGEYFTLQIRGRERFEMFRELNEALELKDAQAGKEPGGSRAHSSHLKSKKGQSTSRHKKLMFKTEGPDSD

System in one test: not listed separately
The test is described as follows: ATG_Oct_MLP_CIS: Attagene CIS-FACTORIAL HepG2 Assay for human Octamer-Binding Transcription Factor (Oct) (AID 2282993). The settings on record: HepG2 Attagene cis-factorial Oct reporter, mRNA; actives raise or lower the signal. Put shortly:
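Transfected HepG2 cells, 24 h treatment. Reporter mRNA quantified by RT-PCR–capillary electrophoresis; bidirectional fitting against DMSO.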
On to `CCCCC(CC)COP(=O)(OCC(CC)CCCC)OCC(CC)CCCC` (centres undefined), for which the compound was called inactive.

In the case of `Oc1ccccc1O`, the half-maximal activity concentration (AC50) was 31.1 µM (active).

For the compound `CC1=C(C)S(=O)(=O)CCS1(=O)=O`, the call was inactive.

With `CC(C)(O)c1ccc(CNC(=O)c2cccnc2Oc2ccc(F)cc2)cc1`, the call was inactive.

On to `COC(=O)CCC(=O)OC`, for which the call was inactive.

Consider `CC(C)COC(=O)CCCCC(=O)OCC(C)C`, for which the compound was classed as inactive.

For `COc1ccc(C(=O)Nc2nc3ccccc3c(NCc3ccccc3)c2C#N)cc1`, the AC50 is 7.37 µM (active).

Regarding `O=C1O[C@H]([C@H](O)CO)C(O)=C1O`, the compound was classed as inactive.

For the compound `C/C=C/c1ccc(OC)cc1`, the result was inactive.

Regarding `O=C(O)CN(CC(=O)O)CC(=O)O`, the compound was called inactive.

Regarding `O=NO`, the compound was classed as inactive.

On to `CO[C@@H]1COCC[C@@H]1N[C@@H]1CC[C@@](C(=O)N2CCc3ncc(C(F)(F)F)cc3C2)(C(C)C)C1`, for which the compound was classed as inactive.

On to `CCCC[C@H]1CN(CC2CCOCC2)C(=O)OC12CCN(C1(C)CCN(C(=O)c3c(C)ncnc3C)CC1)CC2`, for which the call was inactive.

Consider `CCc1cc(C2=C(C(=O)O)N(c3ccccc3C(F)(F)F)S(=O)(=O)c3ccccc32)cc2c1OCO2`, for which the half-maximal activity concentration (AC50) was 61 µM (active).

As for `Oc1ccc(O)cc1`, the compound was classed as inactive.

Take `Cc1cc(SC2=C(O)C[C@@](CCc3ccc(N)cc3)(C(C)C)OC2=O)c(C(C)(C)C)cc1CO`: the call was inactive.

As to `CN(C)CCCN(C)CCCN(C)C`, the compound was called inactive.

Turning to `O=C(O)c1cccnc1`, the outcome was inactive.

Take `CCCCCCCCCC[N+](C)(C)[O-]`: the compound was called inactive.

With `CCCCc1nc2cccnc2n1Cc1ccc(-c2ccccc2-c2nnn[nH]2)cc1`, the compound was classed as inactive.

Consider `CC1(C)C(=O)NC(=O)N1CO`, for which the outcome was inactive.

Regarding `CCCCCCCCCCCCCCOS(=O)(=O)O`, the outcome was inactive.

Take `CCc1nc(N)nc(N)c1-c1ccc(Cl)cc1`: the AC50 is 138 µM (active).

With `COC(=O)[C@H]1[C@H]2C[C@@H]3c4[nH]c5cc(OC)ccc5c4CCN3C[C@H]2C[C@@H](OC(=O)c2cc(OC)c(OC)c(OC)c2)[C@@H]1OC`, the result was inactive.

As to `CCCCCCC(CCCCCCCCCCC(=O)OCC(COC(C)=O)OC(C)=O)OC(C)=O` (centres undefined), the call was inactive.

On to `COC(=O)CCCC(=O)OC`, for which the compound was classed as inactive.

As for `O=C1c2c(O)cccc2Cc2cccc(O)c21`, the result was inactive.

With `CCCCOC(=O)CCCCC(=O)OCCCC`, the compound was called inactive.

For `CN(C)CCCN1c2ccccc2Sc2ccc(Cl)cc21`, the AC50 was 11.1 µM (active).

Consider `O=C(Oc1ccccc1)c1cccc(C(=O)Oc2ccccc2)c1`, for which the call was inactive.

For a further test, the target named is Cellular tumor antigen p53 (Homo sapiens) (UniProt P04637). Nature of the test: ATG_p53_CIS: Attagene CIS-FACTORIAL HepG2 Assay for human p53 Transcription Factor (AID 2282994). The settings on record: HepG2 p53 cis-element reporter, Attagene mRNA; actives raise or lower the signal. Summed up:
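HepG2, transient MRTU transfection (cis promoter elements, endogenous TFs); 24 h dosing; RNA isolation, RT-PCR, 6-FAM primer extension, HpaI digest, CE fluorescence; bidirectional fit vs DMSO.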
`CCCCC(CC)COP(=O)(OCC(CC)CCCC)OCC(CC)CCCC` (centres undefined): the compound was called inactive.

For `Oc1ccccc1O`, the call was inactive.

For `CC1=C(C)S(=O)(=O)CCS1(=O)=O`, the AC50 was 130 µM (active).

As to `CC(C)(O)c1ccc(CNC(=O)c2cccnc2Oc2ccc(F)cc2)cc1`, the result was inactive.

Take `COC(=O)CCC(=O)OC`: the result was inactive.

As to `COc1ccc(C(=O)Nc2nc3ccccc3c(NCc3ccccc3)c2C#N)cc1`, the call was inactive.

As for `O=C1O[C@H]([C@H](O)CO)C(O)=C1O`, the call was inactive.

For `O=C(O)CN(CC(=O)O)CC(=O)O`, the result was inactive.

For `CO[C@@H]1COCC[C@@H]1N[C@@H]1CC[C@@](C(=O)N2CCc3ncc(C(F)(F)F)cc3C2)(C(C)C)C1`, the outcome was inactive.

As to `CCCC[C@H]1CN(CC2CCOCC2)C(=O)OC12CCN(C1(C)CCN(C(=O)c3c(C)ncnc3C)CC1)CC2`, the compound was called inactive.

For the compound `CCc1cc(C2=C(C(=O)O)N(c3ccccc3C(F)(F)F)S(=O)(=O)c3ccccc32)cc2c1OCO2`, the compound was called inactive.

`Oc1ccc(O)cc1`: the result was inactive.

Regarding `Cc1cc(SC2=C(O)C[C@@](CCc3ccc(N)cc3)(C(C)C)OC2=O)c(C(C)(C)C)cc1CO`, the result was inactive.

For `CN(C)CCCN(C)CCCN(C)C`, the compound was classed as inactive.

Consider `CCCCCCCCCC[N+](C)(C)[O-]`, for which the outcome was inactive.

Take `CCCCc1nc2cccnc2n1Cc1ccc(-c2ccccc2-c2nnn[nH]2)cc1`: the compound was called inactive.

In the case of `CC1(C)C(=O)NC(=O)N1CO`, the outcome was inactive.

Take `CCCCCCCCCCCCCCOS(=O)(=O)O`: the outcome was inactive.

Turning to `CCc1nc(N)nc(N)c1-c1ccc(Cl)cc1`, the concentration at half-maximal activity (AC50) was 30.3 µM (active).

`COC(=O)[C@H]1[C@H]2C[C@@H]3c4[nH]c5cc(OC)ccc5c4CCN3C[C@H]2C[C@@H](OC(=O)c2cc(OC)c(OC)c(OC)c2)[C@@H]1OC`: the half-maximal activity concentration (AC50) was 22.9 µM (active).

For `CCCCCCC(CCCCCCCCCCC(=O)OCC(COC(C)=O)OC(C)=O)OC(C)=O` (centres undefined), the compound was called inactive.

Turning to `COC(=O)CCCC(=O)OC`, the compound was called inactive.

In the case of `O=C1c2c(O)cccc2Cc2cccc(O)c21`, the call was inactive.

In the case of `CN(C)CCCN1c2ccccc2Sc2ccc(Cl)cc21`, the AC50 is 6.92 µM (active).

Read-out in a further test: not listed separately
Nature of the test: BSK_3C_TissueFactor: BioMAP Diversity Plus: 3C Assay for Tissue Factor Biomarker Activity (AID 2282997). As to conditions: BioMAP 3C HUVEC, tissue factor biomarker readout; actives raise or lower the signal. Put shortly: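 Primary human umbilical vein endothelial cells in the 3C system were exposed to test chemical for 24 h, then Tissue Factor measured by ELISA. Activity was fitted bidirectionally against DMSO as negative control and baseline.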
For the compound `CCCCC(CC)COP(=O)(OCC(CC)CCCC)OCC(CC)CCCC` (centres undefined), the outcome was inactive.

As to `Oc1ccccc1O`, the concentration at half-maximal activity (AC50) was 2.96 µM (active).

As for `CC1=C(C)S(=O)(=O)CCS1(=O)=O`, the result was inactive.

For the compound `CC(C)(O)c1ccc(CNC(=O)c2cccnc2Oc2ccc(F)cc2)cc1`, the outcome was inactive.

For the compound `COC(=O)CCC(=O)OC`, the outcome was inactive.

In the case of `CC(C)COC(=O)CCCCC(=O)OCC(C)C`, the outcome was inactive.

As to `COc1ccc(C(=O)Nc2nc3ccccc3c(NCc3ccccc3)c2C#N)cc1`, the outcome was inactive.

For the compound `O=C1O[C@H]([C@H](O)CO)C(O)=C1O`, the outcome was inactive.

With `C/C=C/c1ccc(OC)cc1`, the outcome was inactive.

For the compound `O=C(O)CN(CC(=O)O)CC(=O)O`, the outcome was inactive.

With `O=NO`, the outcome was inactive.

As to `CO[C@@H]1COCC[C@@H]1N[C@@H]1CC[C@@](C(=O)N2CCc3ncc(C(F)(F)F)cc3C2)(C(C)C)C1`, the result was inactive.

As for `CCCC[C@H]1CN(CC2CCOCC2)C(=O)OC12CCN(C1(C)CCN(C(=O)c3c(C)ncnc3C)CC1)CC2`, the outcome was inactive.

Regarding `CCc1cc(C2=C(C(=O)O)N(c3ccccc3C(F)(F)F)S(=O)(=O)c3ccccc32)cc2c1OCO2`, the outcome was inactive.

As to `Oc1ccc(O)cc1`, the outcome was inactive.

In the case of `Cc1cc(SC2=C(O)C[C@@](CCc3ccc(N)cc3)(C(C)C)OC2=O)c(C(C)(C)C)cc1CO`, the outcome was inactive.

As for `CN(C)CCCN(C)CCCN(C)C`, the result was inactive.

In the case of `O=C(O)c1cccnc1`, the outcome was inactive.

In the case of `CCCCCCCCCC[N+](C)(C)[O-]`, the outcome was inactive.

For the compound `CCCCc1nc2cccnc2n1Cc1ccc(-c2ccccc2-c2nnn[nH]2)cc1`, the outcome was inactive.

As to `CC1(C)C(=O)NC(=O)N1CO`, the outcome was inactive.

As for `CCCCCCCCCCCCCCOS(=O)(=O)O`, the result was inactive.

Consider `CCc1nc(N)nc(N)c1-c1ccc(Cl)cc1`, for which the result was inactive.

As for `COC(=O)[C@H]1[C@H]2C[C@@H]3c4[nH]c5cc(OC)ccc5c4CCN3C[C@H]2C[C@@H](OC(=O)c2cc(OC)c(OC)c(OC)c2)[C@@H]1OC`, the concentration at half-maximal activity (AC50) was 10.4 µM (active).

In the case of `CCCCCCC(CCCCCCCCCCC(=O)OCC(COC(C)=O)OC(C)=O)OC(C)=O` (centres undefined), the outcome was inactive.

On to `COC(=O)CCCC(=O)OC`, for which the outcome was inactive.

With `O=C1c2c(O)cccc2Cc2cccc(O)c21`, the AC50 is 5.39 µM (active).

With `CCCCOC(=O)CCCCC(=O)OCCCC`, the outcome was inactive.

As to `CN(C)CCCN1c2ccccc2Sc2ccc(Cl)cc21`, the AC50 was 5.43 µM (active).

For the compound `O=C(Oc1ccccc1)c1cccc(C(=O)Oc2ccccc2)c1`, the outcome was inactive.

By AC50 is commonly meant the concentration giving half of the maximal activity seen.
